Calls of active or inactive are those of the source. How the source made its calls: active means hit-call score of the fitted dose curve at least 0.9, where 1 is the maximum; inactive means score below 0.9.

In general, AC50 refers to the midpoint of the concentration-response curve, whichever way the signal moves.

This assay in a line: CCTE_Shafer_MEA_acute_cross_correlation_area: CCTE's Neural Acute Assay for Area of Cross Correlation, Shafer Lab (AID 2284024).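 Further: curves fitted for loss of cross-correlation area so actives lower synchrony.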 In short, it runs like this: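 Rat primary cortical neurons on 48-well MEA, DIV 13 or 15; compounds 0.03-40 uM. Baseline and post-exposure 40 min recordings at 37 C; percent change in area under pooled inter-electrode cross-correlation near zero lag, relative to DMSO.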
Turning to `Nc1nc(=S)c2[nH]cnc2[nH]1`, the compound was called inactive.
Take `CCc1cc(C2=C(C(=O)O)N(c3ccccc3C(F)(F)F)S(=O)(=O)c3ccccc32)cc2c1OCO2`: the compound was called inactive.
In the case of `Cc1ccc(-c2cc(C(F)(F)F)nn2-c2ccc(S(N)(=O)=O)cc2)cc1`, the outcome was inactive.
In the case of `OCC(CO)n1cnc(-c2ccc(F)cc2)c1-c1ccnc(Oc2ccccc2)n1`, the AC50 is 3900 nM (active).
For the compound `CN(C)C(=O)NC1(c2ccccc2)CCN(CCC[C@]2(c3ccc(Cl)c(Cl)c3)CCCN(C(=O)c3ccccc3)C2)CC1`, the AC50 is 1.18 nM (active).
With `CN(C)C(=O)NC1(c2ccccc2)CCN(CC[C@@]2(c3ccc(F)c(F)c3)CN(C(=O)c3ccccc3)CCO2)CC1`, the compound was classed as inactive.
In the case of `CCN(CC)CCOc1ccc(C(=C(Cl)c2ccccc2)c2ccccc2)cc1`, the compound was classed as inactive.
Turning to `Cc1c(C)c2c(c(C)c1O)CCC(C)(COc1ccc(CC3SC(=O)NC3=O)cc1)O2` (configuration not stated), the call was inactive.
As to `CCCCC(CC)COP(=O)(OCC(CC)CCCC)OCC(CC)CCCC` (configuration not stated), the result was inactive.
Take `Cc1cc(SC2=C(O)C[C@@](CCc3ccc(N)cc3)(C(C)C)OC2=O)c(C(C)(C)C)cc1CO`: the AC50 is 20000 nM (active).
Turning to `CSc1ccc(Oc2ccc(S(N)(=O)=O)cc2CN(C)C)cc1C`, the compound was classed as inactive.
Turning to `CCCC(=O)O`, the call was inactive.
As for `CC1=C(C)S(=O)(=O)CCS1(=O)=O`, the call was inactive.
Still for that read-out and setting: the value for `O=C1OC(c2ccc(O)cc2)(c2ccc(O)cc2)c2ccccc21` was “inactive”.
For `NC(=Nc1ccccc1)Nc1ccccc1`, the call was inactive.
Take `Oc1ccc(O)cc1`: the compound was called inactive.
Take `O=C(O)CN(CC(=O)O)CC(=O)O`: the compound was classed as inactive.
Consider `c1ccc2occc2c1`, for which the outcome was inactive.
On to `CC(C)COC(=O)CCCCC(=O)OCC(C)C`, for which the outcome was inactive.
In the case of `CC(C)NCC(O)c1ccc(O)c(O)c1` (configuration not stated), the result was inactive.
For the compound `COC(=O)[C@H]1[C@H]2C[C@@H]3c4[nH]c5cc(OC)ccc5c4CCN3C[C@H]2C[C@@H](OC(=O)c2cc(OC)c(OC)c(OC)c2)[C@@H]1OC`, the compound was called inactive.
As for `C/C=C/c1ccc(OC)cc1`, the outcome was inactive.
As for `Cc1cc(Cc2ccc(N)c(C)c2)ccc1N`, the result was inactive.
In the case of `COc1ccc(OC(F)(F)F)cc1CN[C@H]1CCCN[C@H]1c1ccccc1`, the call was inactive.
For the compound `CC(N)=O`, the compound was classed as inactive.
Take `Cc1ccc(C(C)(C)C)c(O)c1`: the compound was classed as inactive.
`O=C(N[C@@H](c1ccccc1)[C@@H]1CCCCN1)c1cccc(C(F)(F)F)c1Cl`: the AC50 was 1990 nM (active).

The values are drawn from PubChem BioAssay (EPA / NIEHS).
